# Measured values taken from publication PMC5540273 (PLoS ONE, 2017).
# “And” between values parts separate entries of the source, which are not always exact repeats. Equal values may be shown once. Read-outs that look alike come from different tables or passages of the source.
# How the values were obtained:
# DAPK2 = settings: n = 1
# DAPK3 = settings: n = 1
# DCAMKL1 = system: T1, DCAMKL1; settings: n = 1
# T1 construct: gene DCLK1
# DCAMKL2 = system: T2, DCAMKL2; settings: concentration: 1 μM, replicates: in singlicate; n = 1
# T2 construct: gene DCLK2
# DCAMKL3 = system: T3, DCAMKL3; settings: n = 1
# T3 construct: gene DCLK3
# DDR1 = settings: n = 1
# DDR2 = settings: concentration: 1 μM, replicates: in singlicate; n = 1
# DLK = system: T4, DLK; settings: n = 1
# T4 construct: gene MAP3K12
# DMPK2 = system: T5, DMPK2; settings: n = 1
# T5 construct: gene CDC42BPG
# DMPK = settings: concentration: 1 μM, replicates: in singlicate; n = 1
# [1] = concentration: 1 μM, replicates: in singlicate
# [2] = concentration: 1 μM,replicates: in singlicate, 1 µM
# 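Further: KINOMEscan kinase panel screen.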
Compound,%Inh (DAPK2; [1]),%Inh (DAPK3; [1]),%Inh (DCAMKL1; [1]),%Inh (DCAMKL2),%Inh (DCAMKL3; [1]),%Inh (DDR1; [1]),%Inh (DDR2),%Inh (DLK; [1]),%Inh (DMPK2; [1]),%Inh (DMPK),%Inh (DAPK2; [2]),%Inh (DAPK3; [2]),%Inh (DCAMKL1; [2]),%Inh (DCAMKL3; [2]),%Inh (DDR1; [2]),%Inh (DLK; [2]),%Inh (DMPK2; [2])
Clc1cc(Cl)cc(Nc2ccnc(Nc3cc(Cl)cc(Cl)c3)n2)c1 [GSK175726],19%,23%,0%,0%,0%,6%,24%,11%,18%,0%,–,–,–,–,–,–,–
CSc1nn2c(=O)cc(N3CCOCC3)nc2n1Cc1cccc(C(F)(F)F)c1C [GSK2363608],–,–,–,0%,–,–,0%,–,–,0%,9% and 0%,27% and 0%,10% and 0%,34% and 0%,7% and 4%,34% and 0%,24% and 2%
O=C(Nc1ccc2c(c1)OCO2)NC1CCN(c2ccnc(Nc3ccc(F)cc3)n2)C1 (stereo not drawn) [GSK1379724],0%,0%,0%,7%,32%,0%,52%,24%,9%,0%,–,–,–,–,–,–,–
COc1ccccc1-c1ccc2c(NC(=O)C3CC3)n[nH]c2n1 [SB-711239],11%,3%,0%,3%,0%,10%,22%,5%,0%,1%,–,–,–,–,–,–,–
C[C@@H]1CCCCN1c1cc(-c2ccc3c(N)n[nH]c3c2)nc(N)n1 [GSK2258759],0%,19%,2%,0%,0%,0%,0%,21%,0%,0%,–,–,–,–,–,–,–
CCn1c(-c2ccccn2)nc2cnccc21 [SB-736398],0%,13%,5%,0%,0%,0%,39%,53%,0%,0%,–,–,–,–,–,–,–
COC(=O)c1c(-c2ccccc2)c2cc(OC)ccc2c(=O)n1Cc1ccccc1,2%,6%,12%,7%,0%,81%,50%,9%,0%,0%,–,–,–,–,–,–,–
COc1ccc2nc(-c3cccc(C)n3)nc(Nc3ccncc3)c2c1 [GSK204919],0%,22%,5%,26%,0%,58%,5%,8%,91.1%,0%,–,–,–,–,–,–,–
NC(=O)c1nnc2ccccc2c1N,10%,6%,9%,30%,0%,0%,11%,18%,0%,0%,–,–,–,–,–,–,–
